Laboratory results taken from PubChem BioAssay (NCATS).
Records with an inconclusive call do not appear. A call without a number means that no potency is given here. The source made the active and inactive calls. Unless noted, calls come from the whole dose curve; as a rule, active = well fitted curve in the direction sought with a large enough effect; inconclusive = small, poorly fitted or top-dose-only effect, or another doubt; inactive = no such curve, though single readings can be large; an effect the other way counts as inactive or inconclusive.

Experiments:
[1] = target: Glutathione peroxidase 1 (Homo sapiens) (UniProt P07203); test: Primary qHTS Assay for Inhibitors of Recombinant Selenoprotein Glutathione Peroxidase 1 (GPX1) (AID 1845191); note: nearly all actives have a fitted effect of over 65% in size
Outline: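 NADPH consumption tracked by fluorescence at 340/450 nm between t=0 and t=15 min, room temperature. Final mix: 10 nM GPX1, 100 nM glutathione reductase, 1 mM GSH, 0.5 mM NADPH, 0.5 mM cumene hydroperoxide, 0.01% BSA; 30 min compound–enzyme preincubation.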

[2] = Viability counterscreen for antagonist of constitutive androstane receptor (CAR) against the NCATS DSHEA and TCM libraries (AID 1794837);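 note: compound exposure lasted 24 h before viability reading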
Outline: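 HepG2-CYP2B6-hCAR cells, 2,500/well, were exposed 24 hr at 37C to substances together with 48 uM CITCO (final). Viability was read as CellTiter-Fluor fluorescence (Ex/Em 405/540 nm) after 1 hr.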

[3] = Viability counterscreen for agonist of constitutive androstane receptor (CAR) against the NCATS DSHEA and TCM libraries (AID 1794838);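 note: HepG2 cells with CYP2B6 reporter and hCAR plus 0.75 µM PK11195 antagonist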
Outline: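 HepG2-CYP2B6-hCAR cells (2,500/well) treated 24 h at 37C with compounds plus 0.75 uM PK11195; viability read by CellTiter-Fluor fluorescence, Ex/Em 405/540 nm.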

[4] = target: Nuclear receptor subfamily 1 group I member 3 (Homo sapiens) (UniProt Q14994); test: Primary qHTS for agonist of constitutive androstane receptor (CAR) against the NCATS DSHEA and TCM libraries (AID 1794839);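 note: HepG2 cells expressing human CAR with a CYP2B6 reporter plus PK11195 antagonist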
Outline: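 HepG2-CYP2B6-hCAR cells, 2,500/well, attached 5 h, then dosed with 0.75 µM PK11195 (final) for 24 h at 37 °C. Luciferase luminescence read (ONE-Glo); CellTiter-Fluor viability (Ex/Em 405/540 nm) in same wells; CITCO positive control.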

[5] = HepG2 viability counterscreen (readout 2: ATP content) against the NCATS DSHEA and TCM libraries (AID 1794840)
Outline: (§1)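 HepG2 cells, 1,000/well, attached ~4 h, then exposed ~24 h at 37C to substances. Protease activity read by fluorescence of 25 uM GF-AFC (Ex/Em 380/510 nm) after 30 min; ATP then by CellTiter-Glo luminescence.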

[6] = HepG2 viability counterscreen (readout 1: protease activity) against the NCATS DSHEA and TCM libraries (AID 1794841);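 note: cells exposed to compounds for about 24 h before the protease read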
Outline: as §1

[7] = target: Phospholipid hydroperoxide glutathione peroxidase GPX4 (Homo sapiens) (UniProt P36969); test: Primary qHTS Assay for Inhibitors of Recombinant Selenoprotein Glutathione Peroxidase 4 (GPX4) (AID 1845192); note: nearly all actives have a fitted effect of over 65% in size
Outline: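 NADPH consumption followed by fluorescence at 340/450 nm, t=0 and after 15 min at room temperature. Reaction started with cumene hydroperoxide (0.5 mM final) after 30 min compound–GPX4 preincubation; final 200 nM GPX4, 100 nM GR, 1 mM GSH, 0.5 mM NADPH.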

[8] = target: Cytochrome P450 3A4 (Homo sapiens) (UniProt P08684); test: qHTS for inhibitors of CYP3A4 against the NCATS DSHEA and TCM libraries (AID 1919971);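 note: inhibition lowers luminescence from luciferin made by CYP3A4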
Outline: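 Each CYP isoform and its pro-luciferin substrate, at isoform-specific final concentrations, were preincubated 15 min at RT with substances. NADPH regeneration solution (1x) started a 30-45 min reaction, and P450-Glo luminescence was read.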

[9] = target: Cytochrome P450 2D6 (Homo sapiens) (UniProt P10635); test: qHTS for inhibitors of CYP2D6 against the NCATS DSHEA and TCM libraries (AID 1919972)
Outline: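 CYP2D6 enzyme with pro-luciferin substrate in manufacturer buffer (typically 100 mM KPO4), preincubated 15 min RT with substances (most at 19.5 nM upward); NADPH regeneration system (1x) started 30–45 min RT reaction; P450-Glo luminescence read after 30 min; quinidine as intraplate control.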

[10] = target: Catechol O-methyltransferase (Homo sapiens) (UniProt P21964); test: Confirmatory Screen for Target Class Profiling of Small Molecule Inhibitors of Methyltransferases (AID 1745852; calls by dose curve); conditions: MTase-Glo luminescence, SAH detection, recombinant enzyme; measured here: COMT max response; stronger effect = lower value
[11] = target: Guanidinoacetate N-methyltransferase (Homo sapiens) (UniProt Q14353); test: as above; conditions: MTase-Glo luminescence, SAH detection, recombinant enzyme; at 57.3 µM (top of the series)
[12] = target: Nicotinamide N-methyltransferase (Homo sapiens) (UniProt P40261); test: as above; conditions: MTase-Glo luminescence, SAH detection, recombinant enzyme; measured here: NNMT max response; stronger effect = lower value
[13] = target: Phenylethanolamine N-methyltransferase (Homo sapiens) (UniProt P11086); test: as above; conditions: MTase-Glo luminescence, SAH detection, recombinant enzyme; measured here: PNMT max response; stronger effect = lower value
[14] = target: Luciferin 4-monooxygenase (Photinus pyralis) (UniProt P08659); test: Primary firefly luciferase (FLuc) qHTS assay for identification of artifact compounds. (AID 1845220); note: nearly all actives have a fitted effect of over 60% in size
Outline: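 Cell-free, 1536-well qHTS. Buffer pH 7.6 with 0.01% Tween-20 and 0.05% BSA; 10 uM D-luciferin, 10 uM ATP; 10 nM P. pyralis luciferase; luminescence after 5 min.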

[15] = Primary fluorescence-based thiol-reactive (MSTI) qHTS assay for identification of artifact compounds. (AID 1845221);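 note: thiol-reactive compounds lower the probe fluorescence signal; nearly all actives have a fitted effect of over 65% in size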
Outline: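 MSTI probe at 4 uM final in 2% DMSO/PBS pH 7.4; compounds, 1 h at room temperature in dark. Fluorescence Ex/Em 525/598 nm, normalised to Acetyl-MSTI and MSTI, fitted to 4-parameter Hill.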

[16] = tested on: Nanoluciferase (engineered Oplophorus gracilirostris luciferase); test: Primary Nanoluciferase (NLuc) qHTS assay for identification of artifact compounds. (AID 1845222); note: potency is the fitted concentration of half-maximal effect
Outline: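 Compounds are pinned into diluted (1:55) conditioned medium of NLuc-expressing S16 cells and held 15 min at room temperature protected from light. Nano-Glo substrate follows, and luminescence is read 5 min later.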

[17] = NCATS anti-infectives library activity on HEK293 viability as a counter-qHTS vs the C. elegans viability qHTS (AID 1745854); note: potency is the fitted concentration of half-maximal effect
Outline: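 Cytotoxicity counter-screen to a worm viability qHTS: CellTiter-Glo luminescence read 10 min after reagent addition. Compounds (final up to 41.7 uM, a 1:5 dilution series) incubated 24 hr at 37C with 1,500 HEK293 cells per well; digitonin control.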

[18] = Primary redox qHTS assay for identification of artifact compounds. (AID 1845223)
Outline: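 Redox-cycling detection via DTT (250 uM final) oxidation coupled to Amplex Red (25 uM)/HRP (250 mU/mL) in HBSS. 15 min preincubation plus 30 min after DTT, room temperature. Ex/Em 525/598 nm; 4-parameter Hill fit against DMSO and 10 uM DA3003.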

[19] = target: Rap guanine nucleotide exchange factor 4 (Homo sapiens) (UniProt Q8WZA2); test: Confirmatory qHTS for antagonist of cAMP-regulated guanine nucleotide exchange factor 4 (EPAC2) (AID 1645885); note: nearly all actives have a fitted effect of over 25% in size; note: potency is the fitted concentration of half-maximal effect
[20] = NCATS anti-infectives library activity on the primary C. elegans qHTS viability assay (AID 1745855; calls by dose curve); conditions: C. elegans worm area imaging, day 7; at 41.8 µM (top of the series)
Outline: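 GFP read-out by 488 nm laser cytometry at day 0, 3 and 7, gated on object perimeter, area and peak intensity, scored viability of PE254-GFP-FLuc worms exposed to compound in S medium with bacterial capsules at 21 °C.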

Chain of Phospholipid hydroperoxide glutathione peroxidase GPX4 (Homo sapiens) (P36969 whole entry, looked up): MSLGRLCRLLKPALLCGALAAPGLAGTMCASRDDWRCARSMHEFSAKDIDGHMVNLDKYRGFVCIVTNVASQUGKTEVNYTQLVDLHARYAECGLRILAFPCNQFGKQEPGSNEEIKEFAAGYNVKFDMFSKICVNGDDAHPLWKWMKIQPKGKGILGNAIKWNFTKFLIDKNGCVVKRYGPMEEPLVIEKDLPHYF
Chain of Glutathione peroxidase 1 (Homo sapiens) (P07203 whole entry, looked up): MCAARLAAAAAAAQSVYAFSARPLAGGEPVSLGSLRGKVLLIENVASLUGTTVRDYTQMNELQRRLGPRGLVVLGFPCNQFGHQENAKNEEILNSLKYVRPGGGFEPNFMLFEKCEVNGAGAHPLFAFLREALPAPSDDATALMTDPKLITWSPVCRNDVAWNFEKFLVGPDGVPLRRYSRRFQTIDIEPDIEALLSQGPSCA
Chain of Phenylethanolamine N-methyltransferase (Homo sapiens) (P11086 whole entry, looked up): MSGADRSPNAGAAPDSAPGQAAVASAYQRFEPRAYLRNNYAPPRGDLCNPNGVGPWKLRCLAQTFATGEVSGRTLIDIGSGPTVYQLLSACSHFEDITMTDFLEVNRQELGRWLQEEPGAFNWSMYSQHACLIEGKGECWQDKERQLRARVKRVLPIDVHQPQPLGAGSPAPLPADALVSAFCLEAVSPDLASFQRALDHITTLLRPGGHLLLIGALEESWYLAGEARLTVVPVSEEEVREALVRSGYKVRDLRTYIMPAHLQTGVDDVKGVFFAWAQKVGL
Chain of Rap guanine nucleotide exchange factor 4 (Homo sapiens) (Q8WZA2 whole entry, looked up): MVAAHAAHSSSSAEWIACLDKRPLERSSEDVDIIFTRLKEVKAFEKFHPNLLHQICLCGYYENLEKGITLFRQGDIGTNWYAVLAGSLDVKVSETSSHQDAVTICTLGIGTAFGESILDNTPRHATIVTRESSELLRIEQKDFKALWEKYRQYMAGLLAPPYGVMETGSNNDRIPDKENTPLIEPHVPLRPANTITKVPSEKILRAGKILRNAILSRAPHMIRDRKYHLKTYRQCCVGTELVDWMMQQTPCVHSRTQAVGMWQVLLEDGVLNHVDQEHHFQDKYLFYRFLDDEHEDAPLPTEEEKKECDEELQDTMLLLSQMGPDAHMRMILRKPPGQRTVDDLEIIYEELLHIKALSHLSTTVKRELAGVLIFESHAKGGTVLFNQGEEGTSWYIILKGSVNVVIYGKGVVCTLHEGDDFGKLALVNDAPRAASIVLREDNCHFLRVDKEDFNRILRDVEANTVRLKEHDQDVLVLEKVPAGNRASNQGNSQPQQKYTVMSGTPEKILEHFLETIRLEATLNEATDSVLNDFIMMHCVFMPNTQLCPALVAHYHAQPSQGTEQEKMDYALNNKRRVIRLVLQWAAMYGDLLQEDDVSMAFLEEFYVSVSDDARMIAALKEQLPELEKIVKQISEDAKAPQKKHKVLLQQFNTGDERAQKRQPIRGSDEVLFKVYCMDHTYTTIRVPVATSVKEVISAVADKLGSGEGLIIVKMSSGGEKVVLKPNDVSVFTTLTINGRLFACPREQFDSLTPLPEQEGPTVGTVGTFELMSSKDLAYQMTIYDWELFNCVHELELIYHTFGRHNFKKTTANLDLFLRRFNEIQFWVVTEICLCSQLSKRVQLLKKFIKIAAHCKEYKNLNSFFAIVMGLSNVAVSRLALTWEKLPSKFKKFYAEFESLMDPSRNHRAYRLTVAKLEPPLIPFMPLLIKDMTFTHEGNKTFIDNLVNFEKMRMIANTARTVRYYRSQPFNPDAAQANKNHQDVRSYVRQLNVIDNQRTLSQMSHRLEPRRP
Chain of Catechol O-methyltransferase (Homo sapiens) (P21964 whole entry, looked up): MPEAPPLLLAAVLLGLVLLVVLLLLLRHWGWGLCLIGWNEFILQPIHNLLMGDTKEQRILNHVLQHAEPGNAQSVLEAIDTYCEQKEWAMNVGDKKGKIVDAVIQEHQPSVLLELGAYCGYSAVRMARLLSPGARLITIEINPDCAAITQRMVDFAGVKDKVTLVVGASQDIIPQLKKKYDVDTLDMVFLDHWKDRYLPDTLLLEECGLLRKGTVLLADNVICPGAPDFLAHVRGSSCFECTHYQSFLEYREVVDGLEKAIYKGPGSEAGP
Chain of Nicotinamide N-methyltransferase (Homo sapiens) (P40261 whole entry, looked up): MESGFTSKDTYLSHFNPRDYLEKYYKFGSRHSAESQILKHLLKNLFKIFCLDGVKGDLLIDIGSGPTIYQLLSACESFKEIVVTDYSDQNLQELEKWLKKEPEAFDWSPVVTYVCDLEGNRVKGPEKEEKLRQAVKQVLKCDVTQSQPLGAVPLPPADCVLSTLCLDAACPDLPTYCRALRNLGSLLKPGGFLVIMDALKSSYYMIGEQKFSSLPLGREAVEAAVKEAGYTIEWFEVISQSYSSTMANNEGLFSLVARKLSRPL
Chain of Cytochrome P450 2D6 (Homo sapiens) (P10635 whole entry, looked up): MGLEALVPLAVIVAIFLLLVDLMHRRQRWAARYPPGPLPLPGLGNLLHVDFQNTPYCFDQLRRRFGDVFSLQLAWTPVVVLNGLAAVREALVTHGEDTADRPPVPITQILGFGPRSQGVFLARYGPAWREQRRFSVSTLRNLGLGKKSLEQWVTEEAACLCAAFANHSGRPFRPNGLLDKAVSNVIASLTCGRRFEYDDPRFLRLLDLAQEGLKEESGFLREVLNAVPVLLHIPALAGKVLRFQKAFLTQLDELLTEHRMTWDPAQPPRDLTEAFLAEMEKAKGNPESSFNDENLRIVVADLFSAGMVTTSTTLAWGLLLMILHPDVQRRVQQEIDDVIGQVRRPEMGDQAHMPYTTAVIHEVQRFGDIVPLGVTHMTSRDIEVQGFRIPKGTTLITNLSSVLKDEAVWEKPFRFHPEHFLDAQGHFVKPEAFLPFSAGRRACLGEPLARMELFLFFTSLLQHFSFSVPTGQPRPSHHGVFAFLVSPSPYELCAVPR
Chain of Cytochrome P450 3A4 (Homo sapiens) (P08684 whole entry, looked up, canonical isoform): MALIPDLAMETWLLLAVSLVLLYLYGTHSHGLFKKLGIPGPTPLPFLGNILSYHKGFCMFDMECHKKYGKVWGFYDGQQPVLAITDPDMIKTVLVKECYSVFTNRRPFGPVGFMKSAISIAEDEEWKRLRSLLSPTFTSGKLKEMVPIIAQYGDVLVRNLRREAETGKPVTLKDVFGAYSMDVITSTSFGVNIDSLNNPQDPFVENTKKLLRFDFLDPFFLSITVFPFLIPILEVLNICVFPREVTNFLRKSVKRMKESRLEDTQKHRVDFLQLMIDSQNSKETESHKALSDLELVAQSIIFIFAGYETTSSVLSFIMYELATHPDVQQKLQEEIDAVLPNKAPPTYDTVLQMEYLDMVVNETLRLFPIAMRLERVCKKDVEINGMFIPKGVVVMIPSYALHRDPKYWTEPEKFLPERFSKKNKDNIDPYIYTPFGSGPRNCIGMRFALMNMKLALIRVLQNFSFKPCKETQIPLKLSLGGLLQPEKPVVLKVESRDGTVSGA
Chain of Nuclear receptor subfamily 1 group I member 3 (Homo sapiens) (Q14994 whole entry, looked up): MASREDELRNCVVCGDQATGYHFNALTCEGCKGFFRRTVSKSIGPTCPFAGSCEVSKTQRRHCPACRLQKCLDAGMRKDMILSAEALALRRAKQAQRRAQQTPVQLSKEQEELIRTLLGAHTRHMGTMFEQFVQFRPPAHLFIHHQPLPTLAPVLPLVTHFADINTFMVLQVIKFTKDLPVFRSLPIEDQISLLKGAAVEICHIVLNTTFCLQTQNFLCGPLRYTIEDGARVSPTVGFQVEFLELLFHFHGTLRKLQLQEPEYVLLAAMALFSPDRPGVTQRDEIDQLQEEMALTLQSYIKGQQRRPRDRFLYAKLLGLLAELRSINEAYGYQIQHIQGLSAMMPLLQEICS

SMILES: O=C(Nc1ccc(Cl)cc1)Nc1ccc(Cl)c(C(F)(F)F)c1
- Potency [1]: inactive

SMILES: O=C(O)CCCC[C@@H]1SC[C@@H]2NC(=O)N[C@@H]21
- outcome [2]: inactive
- outcome [3]: inactive
- outcome [4]: inactive
- outcome [5]: inactive
- outcome [6]: inactive
- Potency [1]: inactive
- Potency [7]: inactive
- outcome [8]: inactive
- outcome [9]: inactive

SMILES: C=CC[N+]1([C@H]2C[C@H]3[C@@H]4CC[C@H]5C[C@H](OC(C)=O)[C@@H](N6CCCCC6)C[C@]5(C)[C@H]4CC[C@]3(C)[C@H]2OC(=O)CC)CCCCC1
- activity [10]: -2.74%
- activity change, negative = inhibition [11]: 0%
- activity [12]: -7.38%
- activity [13]: -11.5%
- Potency [1]: inactive
- Potency [7]: inactive
- Potency [14]: inactive
- Potency [15]: inactive
- Potency [16]: inactive

SMILES: CCCCC(CC)CNC(=O)CC(C)OC(=O)CCC(=O)O (stereo not drawn)
- Potency [1]: inactive

SMILES: CC[C@@H]([C@H](C)O)n1ncn(-c2ccc(N3CCN(c4ccc(OC[C@@H]5CO[C@@](Cn6cncn6)(c6ccc(F)cc6F)C5)cc4)CC3)cc2)c1=O
- Potency [17]: inactive
- Potency [1]: inactive
- Potency [7]: inactive

SMILES: CN(C)c1cc2c(Nc3ccc4c(cnn4Cc4ccccc4)c3)ncnc2cn1
- activity [10]: 5.63%
- activity change, negative = inhibition [11]: 6.38%
- activity [12]: -16.7%
- activity [13]: -3.6%
- Potency [1]: inactive
- Potency [7]: inactive
- Potency [14]: inactive
- Potency [16]: inactive

SMILES: CC(C)N(CCC(=O)c1ccc2ccccc2c1)Cc1ccccc1
- activity [10]: 3.44%
- activity change, negative = inhibition [11]: 9.33%
- activity [12]: -17.4%
- activity [13]: 4.13%
- Potency [1]: inactive
- Potency [7]: inactive
- Potency [14]: inactive
- Potency [15]: inactive
- Potency [16]: 1.2 µM (active)
- outcome [18]: inactive

SMILES: CCCCCCCCCCCCCCCC[n+]1ccccc1
- Potency [17]: 11.2 µM (active)
- Potency [1]: inactive
- Potency [7]: inactive

SMILES: O=C(O)CCC(=O)OC[C@@H](NC(=O)C(Cl)Cl)[C@H](O)c1ccc([N+](=O)[O-])cc1
- Potency [1]: inactive

SMILES: Nc1nc(=O)n([C@@H]2O[C@H](CO)[C@@H](O)[C@@H]2F)cc1I
- Potency [17]: inactive

SMILES: CC(C)(c1ccc(O)cc1)c1ccc(O)cc1
- Potency [19]: 80.4 µM (active)

SMILES: CCN1C(=O)c2ccccc2C1Nc1ccc(OCCN2CCCCC2)cc1 (stereo not drawn)
- activity [10]: -0.796%
- activity change, negative = inhibition [11]: 1.78%
- activity [12]: 1.49%
- activity [13]: 0.197%
- Potency [1]: inactive
- Potency [14]: inactive
- Potency [15]: inactive
- Potency [16]: inactive
- outcome [18]: inactive

SMILES: CCOC(=O)NNc1ccc(N(CC)CC(C)O)nn1 (stereo not drawn)
- Potency [1]: inactive

SMILES: C[N+](C)(C)CCO
- outcome [2]: inactive
- outcome [3]: inactive
- outcome [4]: inactive
- outcome [5]: inactive
- outcome [6]: inactive
- Potency [1]: inactive
- outcome [8]: inactive
- outcome [9]: inactive

SMILES: CCCc1c2oc(C(=O)O)cc(=O)c2cc2c(=O)cc(C(=O)O)n(CC)c12
- Potency [1]: inactive

SMILES: CCOC(=O)c1cc(=O)c2c(OCC(COc3cccc4oc(C(=O)OCC)cc(=O)c34)OC(=O)[C@@H](N)CCCCN)cccc2o1
- Potency [1]: inactive

SMILES: Cc1cc(CCCOc2c(C)cc(-c3noc(C(F)(F)F)n3)cc2C)on1
- Potency [17]: inactive

SMILES: Nc1ccc2cc3ccc(N)cc3nc2c1
- Potency [19]: inactive
- Potency [1]: inactive
- Potency [7]: inactive

SMILES: O=C(O)c1ccccc1Nc1cc(Cl)ccc1C(=O)O
- Potency [1]: inactive

SMILES: CCN1CCN(C(=O)N[C@@H](C(=O)N[C@@H]2C(=O)N3[C@@H]2SC(C)(C)[C@H]3C(=O)O)c2ccccc2)C(=O)C1=O
- Potency [1]: inactive

SMILES: CCOC(=O)Cn1cccc1-c1nc(-c2ccc(OC)cc2)c(-c2ccc(OC)cc2)s1
- activity [10]: -5.88%
- activity change, negative = inhibition [11]: -8.59%
- activity [12]: -5.59%
- activity [13]: -4.51%
- Potency [1]: inactive
- Potency [7]: inactive
- Potency [14]: inactive
- Potency [15]: inactive
- Potency [16]: inactive
- outcome [18]: inactive

SMILES: CCCC(=O)O[C@]1(C(=O)CCl)[C@@H](C)C[C@H]2[C@@H]3CCC4=CC(=O)C=C[C@]4(C)[C@@]3(F)C(=O)C[C@@]21C
- Potency [1]: inactive

SMILES: COC(=O)C1=C(C)NC(COC(N)=O)=C(C(=O)OC(C)C)C1c1cccc(Cl)c1Cl (stereo not drawn)
- Potency [19]: 44.1 µM (active)
- Potency [1]: inactive
- Potency [7]: inactive
- Potency [14]: inactive
- Potency [15]: inactive
- outcome [18]: inactive

SMILES: Nc1cccc2c(N)cccc12
- Potency [19]: inactive

SMILES: Oc1ccc(CCNCCCCCCNCCc2ccccc2)cc1O
- Potency [1]: inactive

SMILES: CN1CCC(Nc2ncc3ncnc(Nc4ccc(F)c(Cl)c4)c3n2)CC1
- Potency [1]: inactive

SMILES: C[C@@H](O[C@H]1OCCN(Cc2n[nH]c(=O)[nH]2)[C@H]1c1ccc(F)cc1)c1cc(C(F)(F)F)cc(C(F)(F)F)c1
- Potency [17]: inactive
- Potency [1]: inactive

SMILES: C[N+](C)(CCOc1ccccc1)Cc1cccs1
- Potency [1]: inactive

SMILES: Clc1ccc2c(c1)N=C(N1CCNCC1)c1ccccc1N2
- Potency [17]: inactive
- outcome [20]: inactive
- Potency [1]: inactive
- Potency [7]: inactive
- Potency [14]: inactive
- Potency [16]: inactive
- outcome [18]: inactive
